Hit rate of the full screen: of about 5,500 compounds, about 2,000 (36%) were called active. Not shown: some 18% with an inconclusive outcome. Rule as the data show it: active = normalized growth mostly below about 0.91 (no sharp cut-off); inconclusive = no clear call, values can overlap the other calls; inactive = mostly above about 0.92. The list shows a part of the results.
Assay: chemical genetic growth profiling, strain panel (AID 1159580);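 also: tested at 20 µM; growth read once vehicle control cultures reached saturation at 30 °C; 1 = growth at the plate median or of vehicle wells; lower values mean less growth of the strain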
Conditions: S. cerevisiae deletion strains, growth OD

Measured: normalized growth

Cc1nc(N)cc(C[n+]2csc(CCO)c2C)n1
inactive: locus YAL021C, strain ccr4, hits give low values 0.946 | locus YAL026C, strain drs2, hits give low values 0.974 | locus YAL030W, strain snc1, hits give low values 0.981 | locus YBL061C, strain skt5, hits give low values 0.983 | locus YBR009C, strain hhf1, hits give low values 0.979 | locus YBR023C, strain chs3, hits give low values 0.998 | locus YBR171W, strain sec66, hits give low values 0.971 | locus YBR231C, strain swc5, hits give low values 0.987 | locus YBR279W, strain paf1, hits give low values 0.985 | locus YCL011C, strain gbp2, hits give low values 0.966 | locus YCL016C, strain dcc1, hits give low values 0.992 | locus YCL061C, strain MRC1, hits give low values 0.977 | locus YCL069W, strain vba3, hits give low values 0.981 | locus YCR088W, strain abp1, hits give low values 0.98 | locus YDL005C, strain med2, hits give low values 0.984 | locus YDL040C, strain nat1, hits give low values 0.988 | locus YDR001C, strain nth1, hits give low values 0.974 | locus YDR069C, strain doa4, hits give low values 0.984 | locus YDR137W, strain rgp1, hits give low values 0.966 | locus YDR159W, strain sac3, hits give low values 0.965 | locus YDR195W, strain ref2 0.944 | locus YDR297W, strain sur2, hits give low values 0.979 | locus YDR334W, strain swr1, hits give low values 0.955 | locus YDR335W, strain msn5, hits give low values 0.966 | locus YDR392W, strain spt3, hits give low values 0.973 | locus YEL003W, strain gim4, hits give low values 0.971 | locus YEL037C, strain rad23, hits give low values 0.967 | locus YEL061C, strain CIN8 (second series), hits give low values 0.974 | locus YER015W, strain faa2, hits give low values 0.975 | locus YER016W, strain bim1, hits give low values 0.979 | locus YER111C, strain swi4, hits give low values 0.992 | locus YER155C, strain BEM2 (second series), hits give low values 0.975 | locus YFR010W, strain ubp6, hits give low values 0.962 | locus YGL167C, strain pmr1, hits give low values 0.973 | locus YGL173C, strain kem1, hits give low values 0.979 | locus YGL227W, strain vid30, hits give low values 0.987 | locus YGL240W, strain doc1, hits give low values 0.98 | locus YGL253W, strain hxk2, hits give low values 0.986 | locus YHR013C, strain ard1, hits give low values 0.986 | locus YHR027C, strain rpn1, hits give low values 0.988 | locus YHR030C, strain SLT2, hits give low values 0.954 | locus YHR079C, strain IRE1, hits give low values 0.942 | locus YHR142W, strain chs7, hits give low values 0.963 | locus YJL092W, strain hpr5, hits give low values 0.966 | locus YJL095W, strain BCK1 (second series), hits give low values 0.978 | locus YJL095W, strain BCK1, hits give low values 0.968 | locus YJL115W, strain asf1, hits give low values 0.969 | locus YJL129C, strain trk1, hits give low values 0.965 | locus YJL154C, strain vps35, hits give low values 0.988 | locus YJL164C, strain tpk1, hits give low values 0.985 | locus YJL166W, strain qcr8, hits give low values 0.981 | locus YJL187C, strain SWE1, hits give low values 0.99 | locus YJR066W, strain TOR1, hits give low values 0.932 | locus YKL160W, strain elf1, hits give low values 0.981 | locus YKR026C, strain gcn3, hits give low values 0.97 | locus YKR091W, strain srl3, hits give low values 0.978 | locus YLL001W, strain dnm1, hits give low values 0.983 | locus YLL026W, hits give low values 0.988 | locus YLL041C, strain sdh2, hits give low values 0.98 | locus YLR027C, strain aat2, hits give low values 0.986 | locus YLR113W, strain HOG1, hits give low values 0.941 | locus YLR221C, strain rsa3, hits give low values 0.982 | locus YLR258W, strain gsy2, hits give low values 0.986 | locus YLR262C, strain YPT6 (second series), hits give low values 0.992 | locus YLR320W, strain mms22, hits give low values 0.988 | locus YLR342W, strain FKS1, hits give low values 0.991 | locus YLR357W, strain rsc2, hits give low values 0.99 | locus YLR370C, strain arc18, hits give low values 0.979 | locus YLR384C, strain iki3, hits give low values 0.983 | locus YML120C, strain ndi1, hits give low values 0.962 | locus YMR058W, strain fet3, hits give low values 0.969 | locus YMR125W, strain sto1, hits give low values 0.946 | locus YMR129W, hits give low values 0.97 | locus YMR205C, strain PFK2, hits give low values 1.01 | locus YMR231W, strain pep5, hits give low values 0.992 | locus YNL071W, strain lat1, hits give low values 0.988 | locus YNL183C, strain NPR1, hits give low values 0.926 | locus YNL209W, strain ssb2, hits give low values 0.981 | locus YNL248C, strain rpa49, hits give low values 0.948 | locus YNL322C, strain KRE1 (second series), hits give low values 0.964 | locus YNR049C, strain mso1, hits give low values 0.978 | locus YOR001W, strain rrp6, hits give low values 0.95 | locus YOR070C, strain gyp1, hits give low values 0.998 | locus YOR080W, strain dia2, hits give low values 0.971 | locus YOR083W, strain WHI5, hits give low values 0.969 | locus YOR106W, strain vam3, hits give low values 0.972 | locus YOR231W, strain MKK1, hits give low values 0.96 | locus YOR265W, strain rbl2, hits give low values 0.983 | locus YOR270C, strain vph1, hits give low values 0.94 | locus YOR290C, strain snf2, hits give low values 0.975 | locus YPL051W, strain arl3, hits give low values 0.996 | locus YPL078C, strain atp4, hits give low values 0.976 | locus YPL106C, strain sse1, hits give low values 0.953 | locus YPL240C, strain hsp82, hits give low values 0.972 | locus YPL256C, strain CLN2, hits give low values 0.95

From PubChem BioAssay AID1159580 (chemical genetic matrix, 2015)
